Test results as given in publication PMC7862700, “An all-to-all approach to the identification of sequence-specific readers for epigenetic DNA modifications on cytosine”.

How the values were obtained:
Assay in all cases: DAPPL (digital affinity profiling via proximity ligation, sequencing); 10 mM Tris-HCl pH 7.5, 50 mM NaCl, 1 mM DTT, 4% glycerol, room temperature, 30 min; GST-TFs on glutathione beads, 16-mer random dsDNA library, 0.1% formaldehyde crosslink after washing; high values mean tight binding
FEV = biological target: T1, FEV (Homo sapiens, UniProt Q99581 1-238); details: protein: recombinant; tags: N-terminal GST; dsDNA, one strand shown
T1 sequence: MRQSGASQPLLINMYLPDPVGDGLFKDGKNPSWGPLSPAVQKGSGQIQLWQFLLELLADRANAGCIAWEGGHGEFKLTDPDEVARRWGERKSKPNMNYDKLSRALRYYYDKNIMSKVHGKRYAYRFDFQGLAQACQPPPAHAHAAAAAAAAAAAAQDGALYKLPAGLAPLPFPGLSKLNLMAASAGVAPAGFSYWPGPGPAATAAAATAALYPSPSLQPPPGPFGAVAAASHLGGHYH
Summary of the method: (§1)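 Binding signal is each hexamer's read frequency for a factor divided by its frequency in the tag-only sample. The factors were GST-fused human transcription factors from yeast, captured on glutathione beads, DNA-barcoded and pooled with that sample. Pools were incubated with 200 nmole of a random double-stranded 16-mer DNA library in Tris/NaCl/DTT/glycerol buffer at room temperature for 30 min, then washed, crosslinked with 0.1% formaldehyde, proximity-ligated with BsaI/T4 ligase (1 h, 37 °C), PCR-amplified and sequenced on an Illumina NextSeq500.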

ETV5 = ETV5 (Homo sapiens, UniProt P41161 1-510); details: protein: recombinant; tags: N-terminal GST; dsDNA, one strand shown
Summary of the method: as §1

HSF1 = HSF1 (Homo sapiens, UniProt Q00613 1-529); details: protein: recombinant; tags: N-terminal GST; chain copies: 3; dsDNA, one strand shown
Summary of the method: as §1

SPIC = biological target: T2, SPIC (Homo sapiens, UniProt Q8N5J4 1-248); details: protein: recombinant; tags: N-terminal GST; dsDNA, one strand shown
T2 sequence: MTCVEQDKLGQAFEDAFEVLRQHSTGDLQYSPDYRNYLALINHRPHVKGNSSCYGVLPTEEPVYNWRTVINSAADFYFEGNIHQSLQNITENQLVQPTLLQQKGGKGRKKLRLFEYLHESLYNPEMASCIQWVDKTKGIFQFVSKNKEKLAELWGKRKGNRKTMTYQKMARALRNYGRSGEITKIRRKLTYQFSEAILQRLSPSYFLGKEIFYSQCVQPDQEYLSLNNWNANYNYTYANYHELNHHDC
Summary of the method: as §1

ELF4 = ELF4 (Homo sapiens, UniProt Q99607 1-663); details: protein: recombinant; tags: N-terminal GST; dsDNA, one strand shown
Summary of the method: as §1

ELK4 = biological target: T3, ELK4 (Homo sapiens, UniProt P28324-2 1-405); details: protein: recombinant; tags: N-terminal GST; dsDNA, one strand shown
T3 sequence: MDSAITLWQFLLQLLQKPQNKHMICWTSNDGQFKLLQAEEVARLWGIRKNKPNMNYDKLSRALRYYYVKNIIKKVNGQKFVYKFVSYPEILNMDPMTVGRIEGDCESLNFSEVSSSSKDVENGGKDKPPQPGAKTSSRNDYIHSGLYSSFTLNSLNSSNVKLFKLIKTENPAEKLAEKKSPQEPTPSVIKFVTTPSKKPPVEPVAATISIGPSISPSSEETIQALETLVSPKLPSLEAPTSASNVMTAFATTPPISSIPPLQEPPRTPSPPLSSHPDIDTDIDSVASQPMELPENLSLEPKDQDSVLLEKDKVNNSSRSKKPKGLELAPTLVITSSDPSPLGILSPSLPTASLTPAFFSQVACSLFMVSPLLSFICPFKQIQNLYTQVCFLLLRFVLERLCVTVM
Summary of the method: as §1

ETV2 = biological target: T4, ETV2 (Homo sapiens, UniProt O00321 1-342); details: protein: recombinant; tags: N-terminal GST; dsDNA, one strand shown
T4 sequence: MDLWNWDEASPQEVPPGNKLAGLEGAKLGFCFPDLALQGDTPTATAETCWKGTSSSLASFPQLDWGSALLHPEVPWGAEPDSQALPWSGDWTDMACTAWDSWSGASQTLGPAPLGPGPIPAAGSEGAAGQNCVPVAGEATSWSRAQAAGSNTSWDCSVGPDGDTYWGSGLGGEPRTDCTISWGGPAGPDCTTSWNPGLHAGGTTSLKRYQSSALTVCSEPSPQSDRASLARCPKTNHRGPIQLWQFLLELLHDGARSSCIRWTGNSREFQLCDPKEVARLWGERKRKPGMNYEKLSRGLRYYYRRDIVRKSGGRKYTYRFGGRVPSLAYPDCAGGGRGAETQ
Summary of the method: as §1

ELF3 = biological target: T5, ELF3 (Homo sapiens, UniProt P78545 1-371); details: protein: recombinant; tags: N-terminal GST; dsDNA, one strand shown
T5 sequence: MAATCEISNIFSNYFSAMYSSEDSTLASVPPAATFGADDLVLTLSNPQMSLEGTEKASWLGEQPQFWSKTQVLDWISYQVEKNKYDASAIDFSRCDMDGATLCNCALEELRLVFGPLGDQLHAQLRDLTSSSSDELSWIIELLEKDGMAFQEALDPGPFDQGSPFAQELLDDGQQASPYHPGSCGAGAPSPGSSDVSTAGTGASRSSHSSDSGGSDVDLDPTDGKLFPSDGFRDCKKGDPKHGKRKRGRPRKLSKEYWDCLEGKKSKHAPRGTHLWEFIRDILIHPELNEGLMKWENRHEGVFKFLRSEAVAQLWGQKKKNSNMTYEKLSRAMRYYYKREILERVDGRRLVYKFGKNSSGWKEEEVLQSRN
Summary of the method: as §1

CRX = CRX (Homo sapiens, UniProt O43186 1-299); details: protein: recombinant; tags: N-terminal GST; dsDNA, one strand shown
Summary of the method: as §1

ETV1 = ETV1 (Homo sapiens, UniProt P50549 1-477); details: protein: recombinant; tags: N-terminal GST; dsDNA, one strand shown
Summary of the method: as §1

ERF = biological target: T6, ERF (Homo sapiens, UniProt P50548 1-548); details: protein: recombinant; tags: N-terminal GST; dsDNA, one strand shown
T6 sequence: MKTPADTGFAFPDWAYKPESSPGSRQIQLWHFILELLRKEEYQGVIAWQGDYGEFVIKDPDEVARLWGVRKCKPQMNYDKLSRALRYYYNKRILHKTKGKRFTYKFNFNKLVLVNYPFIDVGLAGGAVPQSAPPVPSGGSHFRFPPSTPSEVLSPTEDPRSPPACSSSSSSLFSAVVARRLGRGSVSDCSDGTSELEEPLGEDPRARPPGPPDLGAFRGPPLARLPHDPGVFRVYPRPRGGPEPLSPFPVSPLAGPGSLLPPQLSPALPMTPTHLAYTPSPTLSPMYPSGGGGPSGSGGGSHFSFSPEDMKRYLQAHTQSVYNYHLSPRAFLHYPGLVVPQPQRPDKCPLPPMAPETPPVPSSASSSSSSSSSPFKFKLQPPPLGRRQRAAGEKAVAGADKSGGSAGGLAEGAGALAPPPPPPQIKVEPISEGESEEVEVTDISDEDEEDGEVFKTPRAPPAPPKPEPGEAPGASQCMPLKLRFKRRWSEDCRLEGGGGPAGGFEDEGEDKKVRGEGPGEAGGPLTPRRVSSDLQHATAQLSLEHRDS
Summary of the method: as §1

ETV3L = biological target: T7, ETV3L (Homo sapiens, UniProt Q6ZN32 1-361); details: protein: recombinant; tags: N-terminal GST; dsDNA, one strand shown
T7 sequence: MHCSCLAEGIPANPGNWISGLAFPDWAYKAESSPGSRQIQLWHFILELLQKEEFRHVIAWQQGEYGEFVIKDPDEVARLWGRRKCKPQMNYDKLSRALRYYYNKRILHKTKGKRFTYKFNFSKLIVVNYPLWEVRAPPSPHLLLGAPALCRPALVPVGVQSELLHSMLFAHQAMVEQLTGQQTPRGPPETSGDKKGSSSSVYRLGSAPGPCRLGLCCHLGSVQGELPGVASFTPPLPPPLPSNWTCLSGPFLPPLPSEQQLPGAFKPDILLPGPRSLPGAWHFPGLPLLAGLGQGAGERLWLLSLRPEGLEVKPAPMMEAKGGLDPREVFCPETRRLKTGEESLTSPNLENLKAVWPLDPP
Summary of the method: as §1

ETS2 = biological target: T8, ETS2 (Homo sapiens, UniProt P15036 1-469); details: protein: recombinant; tags: N-terminal GST; dsDNA, one strand shown
T8 sequence: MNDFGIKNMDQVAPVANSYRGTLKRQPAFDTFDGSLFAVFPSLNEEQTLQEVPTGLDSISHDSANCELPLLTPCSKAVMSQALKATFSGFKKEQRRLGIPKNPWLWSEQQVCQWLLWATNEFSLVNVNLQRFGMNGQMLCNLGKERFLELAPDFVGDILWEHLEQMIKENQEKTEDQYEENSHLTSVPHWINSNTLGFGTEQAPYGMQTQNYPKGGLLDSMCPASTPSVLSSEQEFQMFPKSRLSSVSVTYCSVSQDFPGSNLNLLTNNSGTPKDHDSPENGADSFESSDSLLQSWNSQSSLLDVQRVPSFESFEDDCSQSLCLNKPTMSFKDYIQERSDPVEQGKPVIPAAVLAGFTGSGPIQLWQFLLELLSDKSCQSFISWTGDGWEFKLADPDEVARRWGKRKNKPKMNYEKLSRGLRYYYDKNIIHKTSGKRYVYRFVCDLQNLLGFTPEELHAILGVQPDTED
Summary of the method: as §1

SPDEF = biological target: T9, SPDEF (Homo sapiens, UniProt O95238 1-335); details: protein: recombinant; tags: N-terminal GST; dsDNA, one strand shown
T9 sequence: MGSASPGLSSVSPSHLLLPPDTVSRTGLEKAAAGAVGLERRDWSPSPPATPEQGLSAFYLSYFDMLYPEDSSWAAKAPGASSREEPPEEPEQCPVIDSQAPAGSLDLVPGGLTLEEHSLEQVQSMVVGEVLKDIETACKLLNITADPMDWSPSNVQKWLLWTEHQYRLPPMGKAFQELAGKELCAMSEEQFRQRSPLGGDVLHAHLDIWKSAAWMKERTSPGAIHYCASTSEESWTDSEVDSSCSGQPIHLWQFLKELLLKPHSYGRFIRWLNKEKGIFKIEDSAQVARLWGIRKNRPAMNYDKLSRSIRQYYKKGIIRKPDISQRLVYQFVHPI
Summary of the method: as §1

ETV7 = biological target: T10, ETV7 (Homo sapiens, UniProt Q9Y603 1-341); details: protein: recombinant; tags: N-terminal GST; dsDNA, one strand shown
T10 sequence: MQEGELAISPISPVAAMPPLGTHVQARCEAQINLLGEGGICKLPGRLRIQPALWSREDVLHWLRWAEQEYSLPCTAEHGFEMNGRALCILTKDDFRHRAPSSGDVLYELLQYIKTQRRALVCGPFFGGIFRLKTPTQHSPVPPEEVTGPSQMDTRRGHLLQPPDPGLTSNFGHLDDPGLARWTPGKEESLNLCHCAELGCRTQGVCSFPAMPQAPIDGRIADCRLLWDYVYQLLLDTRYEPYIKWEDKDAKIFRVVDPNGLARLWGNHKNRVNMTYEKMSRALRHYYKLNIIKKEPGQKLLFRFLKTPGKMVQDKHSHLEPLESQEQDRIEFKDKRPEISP
Summary of the method: as §1

ELF5 = biological target: T11, ELF5 (Homo sapiens, UniProt Q9UKW6-2 1-255); details: protein: recombinant; tags: N-terminal GST; dsDNA, one strand shown
T11 sequence: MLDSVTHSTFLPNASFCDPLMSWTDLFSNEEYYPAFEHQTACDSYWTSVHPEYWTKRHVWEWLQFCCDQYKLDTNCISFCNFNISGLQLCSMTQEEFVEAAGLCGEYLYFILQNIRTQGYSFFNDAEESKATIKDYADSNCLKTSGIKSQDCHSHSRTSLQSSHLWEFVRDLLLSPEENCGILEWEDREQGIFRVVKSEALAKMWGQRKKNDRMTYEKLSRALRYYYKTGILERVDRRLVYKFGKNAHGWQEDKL
Summary of the method: as §1

ETV3 = biological target: T12, ETV3 (Homo sapiens, UniProt P41162-2 1-143); details: protein: recombinant; tags: N-terminal GST; dsDNA, one strand shown
T12 sequence: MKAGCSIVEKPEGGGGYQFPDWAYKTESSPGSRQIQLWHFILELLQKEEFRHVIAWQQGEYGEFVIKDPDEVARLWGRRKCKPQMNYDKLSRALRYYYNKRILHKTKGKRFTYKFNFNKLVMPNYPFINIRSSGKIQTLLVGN
Summary of the method: as §1

ETV6 = ETV6 (Homo sapiens, UniProt P41212 1-452); details: protein: recombinant; tags: N-terminal GST; dsDNA, one strand shown
Summary of the method: as §1

Sequence of ETV6 (P41212 whole entry): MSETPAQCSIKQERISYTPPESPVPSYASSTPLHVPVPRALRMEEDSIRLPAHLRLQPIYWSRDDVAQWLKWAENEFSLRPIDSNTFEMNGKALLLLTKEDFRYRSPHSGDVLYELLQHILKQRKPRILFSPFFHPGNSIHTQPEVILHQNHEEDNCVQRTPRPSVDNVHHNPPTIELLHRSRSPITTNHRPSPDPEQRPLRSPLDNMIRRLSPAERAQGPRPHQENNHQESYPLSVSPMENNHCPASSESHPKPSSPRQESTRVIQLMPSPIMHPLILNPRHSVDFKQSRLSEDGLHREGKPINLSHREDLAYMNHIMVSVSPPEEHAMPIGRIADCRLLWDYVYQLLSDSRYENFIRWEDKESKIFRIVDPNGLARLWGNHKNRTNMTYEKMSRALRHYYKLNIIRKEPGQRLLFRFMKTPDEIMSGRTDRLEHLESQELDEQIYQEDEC
Sequence of HSF1 (Q00613 whole entry): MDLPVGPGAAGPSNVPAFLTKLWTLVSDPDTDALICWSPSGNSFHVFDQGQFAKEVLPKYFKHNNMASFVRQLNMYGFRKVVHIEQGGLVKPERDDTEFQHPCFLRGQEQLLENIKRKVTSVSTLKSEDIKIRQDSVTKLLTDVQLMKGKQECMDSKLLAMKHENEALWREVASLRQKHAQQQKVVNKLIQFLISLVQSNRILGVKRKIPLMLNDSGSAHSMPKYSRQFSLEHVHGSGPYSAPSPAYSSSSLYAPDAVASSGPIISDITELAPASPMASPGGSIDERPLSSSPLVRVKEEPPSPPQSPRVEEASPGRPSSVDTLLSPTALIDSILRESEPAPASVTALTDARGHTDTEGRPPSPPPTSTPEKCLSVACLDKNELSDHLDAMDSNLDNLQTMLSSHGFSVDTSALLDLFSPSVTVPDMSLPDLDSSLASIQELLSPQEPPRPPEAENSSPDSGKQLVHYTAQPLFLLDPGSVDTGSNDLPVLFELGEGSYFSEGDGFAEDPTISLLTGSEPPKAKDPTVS
Sequence of ETV1 (P50549 whole entry): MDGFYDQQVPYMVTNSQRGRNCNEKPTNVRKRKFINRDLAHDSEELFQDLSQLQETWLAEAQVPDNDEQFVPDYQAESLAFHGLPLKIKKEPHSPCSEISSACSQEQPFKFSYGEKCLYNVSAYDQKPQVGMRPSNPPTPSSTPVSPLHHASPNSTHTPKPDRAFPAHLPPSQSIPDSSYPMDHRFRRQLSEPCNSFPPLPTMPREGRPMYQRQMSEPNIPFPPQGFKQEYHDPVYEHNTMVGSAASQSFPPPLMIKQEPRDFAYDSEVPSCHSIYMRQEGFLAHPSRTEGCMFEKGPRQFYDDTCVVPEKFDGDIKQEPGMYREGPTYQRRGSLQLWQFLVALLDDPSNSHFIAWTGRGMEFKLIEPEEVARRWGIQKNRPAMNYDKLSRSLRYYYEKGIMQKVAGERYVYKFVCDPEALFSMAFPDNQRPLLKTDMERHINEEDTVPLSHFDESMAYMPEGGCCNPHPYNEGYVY
Sequence of ELF4 (Q99607 whole entry): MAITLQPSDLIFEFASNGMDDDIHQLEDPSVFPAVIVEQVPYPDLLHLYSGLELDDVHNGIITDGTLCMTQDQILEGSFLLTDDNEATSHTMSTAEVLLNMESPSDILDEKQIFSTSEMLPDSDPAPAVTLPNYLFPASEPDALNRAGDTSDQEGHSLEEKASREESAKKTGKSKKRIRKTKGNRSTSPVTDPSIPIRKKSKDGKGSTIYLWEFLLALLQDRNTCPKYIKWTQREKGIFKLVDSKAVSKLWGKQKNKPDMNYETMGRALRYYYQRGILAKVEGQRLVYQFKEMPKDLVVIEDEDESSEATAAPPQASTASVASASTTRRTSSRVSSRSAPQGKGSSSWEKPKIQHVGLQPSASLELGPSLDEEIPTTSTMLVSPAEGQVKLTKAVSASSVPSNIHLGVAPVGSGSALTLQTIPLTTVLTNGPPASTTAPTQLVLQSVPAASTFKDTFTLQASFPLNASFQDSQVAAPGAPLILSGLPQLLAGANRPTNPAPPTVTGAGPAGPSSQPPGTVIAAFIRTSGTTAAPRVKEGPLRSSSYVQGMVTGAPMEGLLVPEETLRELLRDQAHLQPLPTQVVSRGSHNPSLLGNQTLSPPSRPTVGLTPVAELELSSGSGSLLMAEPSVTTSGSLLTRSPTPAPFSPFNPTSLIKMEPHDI
Sequence of CRX (O43186 whole entry): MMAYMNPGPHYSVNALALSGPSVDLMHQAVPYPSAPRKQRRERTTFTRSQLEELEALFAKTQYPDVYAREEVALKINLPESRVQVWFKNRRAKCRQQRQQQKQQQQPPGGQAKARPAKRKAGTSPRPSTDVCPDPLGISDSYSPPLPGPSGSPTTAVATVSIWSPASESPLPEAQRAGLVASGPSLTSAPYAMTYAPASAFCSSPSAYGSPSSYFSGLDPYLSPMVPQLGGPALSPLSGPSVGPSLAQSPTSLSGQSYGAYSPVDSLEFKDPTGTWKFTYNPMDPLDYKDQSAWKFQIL
Sequence of ETV5 (P41161 whole entry): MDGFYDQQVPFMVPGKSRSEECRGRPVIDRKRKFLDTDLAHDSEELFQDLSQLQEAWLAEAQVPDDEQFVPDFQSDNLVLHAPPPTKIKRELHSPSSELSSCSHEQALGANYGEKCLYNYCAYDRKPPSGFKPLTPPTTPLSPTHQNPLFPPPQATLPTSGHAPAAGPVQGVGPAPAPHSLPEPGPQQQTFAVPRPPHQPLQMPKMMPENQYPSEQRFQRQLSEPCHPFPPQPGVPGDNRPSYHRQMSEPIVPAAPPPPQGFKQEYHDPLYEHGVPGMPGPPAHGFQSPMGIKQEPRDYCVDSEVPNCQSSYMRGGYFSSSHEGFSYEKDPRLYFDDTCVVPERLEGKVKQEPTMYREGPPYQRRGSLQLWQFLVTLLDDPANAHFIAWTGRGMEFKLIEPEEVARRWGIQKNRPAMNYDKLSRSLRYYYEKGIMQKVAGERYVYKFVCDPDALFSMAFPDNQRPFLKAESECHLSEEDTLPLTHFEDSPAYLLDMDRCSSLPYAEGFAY

ATCTCG
binding signal (FEV): 1.19 fold enrichment (6-mer frequency, TF over GST control) | binding signal (ETV5): 1.35 fold enrichment (6-mer frequency, TF over GST control) | binding signal (HSF1): 2.44 fold enrichment (6-mer frequency, TF over GST control) | binding signal (SPIC): 1.19 fold enrichment (6-mer frequency, TF over GST control) | binding signal (ELF4): 1.32 fold enrichment (6-mer frequency, TF over GST control) | binding signal (ELK4): 1.42 fold enrichment (6-mer frequency, TF over GST control) | binding signal (ETV2): 1.51 fold enrichment (6-mer frequency, TF over GST control) | binding signal (ELF3): 1.55 fold enrichment (6-mer frequency, TF over GST control) | binding signal (CRX): 1.92 fold enrichment (6-mer frequency, TF over GST control) | binding signal (ETV1): 1.46 fold enrichment (6-mer frequency, TF over GST control) | binding signal (ERF): 1.36 fold enrichment (6-mer frequency, TF over GST control) | binding signal (ETV3L): 1.38 fold enrichment (6-mer frequency, TF over GST control) | binding signal (ETS2): 1.42 fold enrichment (6-mer frequency, TF over GST control) | binding signal (SPDEF): 1.28 fold enrichment (6-mer frequency, TF over GST control) | binding signal (ETV7): 1.38 fold enrichment (6-mer frequency, TF over GST control) | binding signal (ELF5): 1.28 fold enrichment (6-mer frequency, TF over GST control) | binding signal (ETV3): 1.29 fold enrichment (6-mer frequency, TF over GST control) | binding signal (ETV6): 1.3 fold enrichment (6-mer frequency, TF over GST control)
